Among the data in PubChem BioAssay (NCI) are growth values, retold here.

Compounds without any hit were thinned out: in the full panel of roughly 83,000, 20% have a hit.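 A percent growth of 40 corresponds to 60% growth inhibition; 0 means no net growth; -100 means all cells died. Active threshold: below 10.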 The source made the active and inactive calls.

The subject of this assay is OVCAR-4 ovarian. Nature of the assay: NCI-60 one-dose screen, 48 h (100 = growth as untreated, 0 = no growth, -100 = all killed). Particulars: 10 µM unless noted.
Regarding `Cc1ccc(S(=O)(=O)N2CCN(C(=O)CSc3nc4ccc(C)cc4[nH]3)CC2)cc1`, the growth is 107% (inactive). In the case of `CCOc1cc(/C=C/C(=O)C(C(=O)/C=C/c2ccc(OC(=O)CNc3nc4ccccc4[nH]3)c(OCC)c2)C(=O)CNc2nc3ccccc3[nH]2)ccc1OC(=O)CNc1nc2ccccc2[nH]1` it was 26.9% (inactive); in that of `COc1ccc(CC(=O)Nc2nn3c(-c4cc(C(F)(F)F)cc(C(F)(F)F)c4)nnc3s2)cc1`, 66.3% (inactive). In the case of `O=C(Nc1nc2ccc(OC(F)(F)F)cc2s1)c1ccc(F)cc1` it was 25.5% (inactive). In the case of `O=C(/C=C/c1ccc([N+](=O)[O-])cc1)c1ccc2c3c(cccc13)CC2` it was 75.8% (inactive). With `O=C(Nc1ccc(Cl)cc1)Nc1nc2ccc(OC(F)(F)F)cc2o1`, the growth was 83.7% (inactive). As for `O=C(/C=C/c1c(-c2ccccc2)[nH]c2ccccc12)S(=O)(=O)c1ccccc1`, the growth was 80.1% (inactive). In the case of `Clc1ccc2nc(CI)c(CI)nc2c1` it was 100% (inactive); in that of `FC(F)(F)c1cc(-c2nnc3n2N=C(N2CCCC2)CS3)cc(C(F)(F)F)c1`, 102% (inactive). For the compound `Clc1ccc(C2c3ccccc3-c3nccn32)c(Cl)c1` (stereo not drawn), the growth is 47.3% (inactive). To `COC(=O)c1c(NC(=O)CSc2nnnn2-c2ccc(OC)cc2)sc(C)c1C` belongs 94.5% (inactive); to `O=[N+]([O-])c1ccc(NS(=O)(=O)c2ccc(Cl)c(Cl)c2)cc1`, 63.4% (inactive); to `O=C(O)C1CCN(S(=O)(=O)c2ccc(-c3ccccc3)cc2)CC1`, 106% (inactive). In the case of `O=C1/C=C/[C@@H](O)[C@@H]2C[C@@H](O)C[C@H]2/C=C/CCC[C@H](CO)O1` it was 26.2% (inactive); in that of `COc1ccc(N2CCN(CC(=O)N3CCN(c4nnc(-c5ccccc5)c(-c5ccccc5)n4)CC3)CC2)cc1`, 49.8% (inactive).

For the compound `O=C1/C(=C/c2ccc(F)cc2)Cc2ccccc21`, the growth is 87.7% (inactive).

As to `CCN(CC)CCOCC[C@H]1CC[C@H]2[C@@H]3[C@H](C)Cc4cc(OS(N)(=O)=O)ccc4[C@H]3CC[C@]12C`, the growth was 8.49% (active). As to `COc1cc(-c2n[nH]nc2-c2ccccn2)cc(OC)c1OC`, the growth was 88.2% (inactive). To `Cc1cc(C)c2c(N)c3cccc(C)c3nc2n1` belongs 2.47% (active); to `N[C@H](CS)C(=O)O`, 102% (inactive). To `CCCCCCCCCCN1CCC(N2CCCCC2)CC1` belongs 53.7% (inactive). To `CCCCc1ccc(C(N)=O)nc1` belongs 100% (inactive); to `O=C(CN1CCN(c2ccc(Cl)cc2)CC1)N1CCN(c2nnc(-c3ccc(Cl)cc3)c(-c3ccc(Cl)cc3)n2)CC1`, 74.2% (inactive); to `COc1ccc2c(=O)c(OC)c(-c3cc(OC)c(OC)c(OC)c3)oc2c1`, 96.6% (inactive). Take `O=Nc1c2cccnc2n2nnc3ccc(Cl)cc3c12`: the growth is -27.7% (active). In the case of `CC(=O)/C(=C/c1ccc(Cl)cc1)C(=O)c1ccccc1` it was 79.7% (inactive). To `C[C@H]1C(=O)N2c3ccccc3[C@@]3(O)C[C@@H](n4cnc5ccccc5c4=O)C(=O)N1[C@@H]23` belongs 109% (inactive); to `O=C(CN1CCN(c2ccc(Cl)cc2)CC1)N1CCN(c2nnc(-c3ccccc3)c(-c3ccccc3)n2)CC1`, 30.6% (inactive); to `[N-]=[N+]=NCc1cccc(/C(O)=C/C(=O)C(=O)O)c1`, 94.9% (inactive). As for `COc1cccc(N2CCN(CC(=O)N3CCN(c4nnc(-c5ccc(Cl)cc5)c(-c5ccc(Cl)cc5)n4)CC3)CC2)c1`, the growth was 57.9% (inactive). Turning to `COc1ccc(C(=O)/C=C/c2ccc(C)cc2)cc1OC`, the growth was 72.6% (inactive).

With `CCOC(=O)c1cnc2c(C)cc(C)cc2c1NCCCN(C)C`, the growth is 44.4% (inactive). To `CN(C)CCCNc1nn2c(=O)c3ccccc3nc2c2ccccc12` belongs 77.4% (inactive); to `COc1cc(C(=O)c2cc3c(cc2C)OCO3)cc(OC)c1OC`, 38% (inactive). In the case of `Cc1cc(C(=O)Nc2ccc3cc(CN4CCOCC4)ccc3n2)c(C)n1-c1ccccc1` it was 6.66% (active); in that of `Cc1sc2nc3c4ccccc4c(NCCCN(C)C)nn3c(=O)c2c1C`, 65.8% (inactive). In the case of `CCN(CC)c1ccc(C(=C2C=CC(=[N+](CC)Cc3cccc(S(=O)(=O)O)c3)C=C2)c2ccc(N(CC)Cc3cccc(S(=O)(=O)O)c3)cc2)cc1` it was 67.1% (inactive). Take `COc1ccc(N2CCN(CC(=O)N3CCN(c4nnc(-c5ccc(Cl)cc5)c(-c5ccc(Cl)cc5)n4)CC3)CC2)cc1`: the growth was 55.5% (inactive).
